Growth data for 27 molecules are collected here from PubChem BioAssay (NCI).

Structures are written as SMILES. The panel holds about 83,000 compounds, 20% with a hit somewhere; the sample as a whole holds those more often.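 96-well plates, one dose, 48 hours. Percent growth reported; active if below 10.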 Values without a mark were called inactive. Calls of active or inactive are those of the source.

Test in all cases: NCI-60 one-dose screen, 48 h (100 = growth as untreated, 0 = no growth, -100 = all killed)
What all share (settings): 10 µM unless noted

In assay [1] the test system is SR leukemia.
Assay [2] relates to RPMI-8226 leukemia.
For assay [3], the system named is OVCAR-8 ovarian.
Assay [4] concerns OVCAR-5 ovarian.
Assay [5] concerns OVCAR-4 ovarian.
For assay [6], the system named is SK-OV-3 ovarian.
The subject of assay [7] is IGROV1 ovarian.
The test system of assay [8] is OVCAR-3 ovarian.
Assay [9] concerns HS 578T breast.
In assay [10] the test system is NCI/ADR-RES ovarian.

For `COc1ccc(/C=C/C(=O)c2ccc(Nc3ncnc4ccccc34)cc2)cc1OC`, the growth was 16.7% in assay [1]; -11.4% (active) in assay [2]; 65% in assay [3]; 103% in assay [4]; 85.5% in [5]; 102% in assay [6]. Moreover, the growth was 76.3% in assay [7], 74.9% in [8], 110% in assay [9] and 78.1% in assay [10].

With `C=C1C(=O)O[C@H]2[C@H]1CC/C(COC(=O)CCCCCC(=O)OC/C1=C/CC[C@@]3(C)O[C@H]3[C@H]3OC(=O)C(=C)[C@@H]3CC1)=C\CC[C@@]1(C)O[C@@H]21`, the growth is 3.39% (active) in assay [1]; 1.08% (active) in assay [2]; 12.2% in assay [3]; 51.2% in [4]; 37.2% in [5]; 94.6% in assay [6]. The growth in assay [7] is 7.45% (active); in assay [8], 1.8% (active); in assay [9] it was 18.7%; in assay [10], 46.9%.

Regarding `C/C(=C(/c1ccccc1)c1ccc(OCC(O)CN2CCOCC2)cc1)c1ccccc1` (stereo not given), the growth was 47.2% in assay [1]; 75% in assay [2]; 88.5% in [3]; 87.2% in assay [4]; 89.3% in [5]; 91.3% in [6]. Besides, the growth in assay [7] was 96.2%; in assay [8] it was 90.4%; in [9] it was 90.8%; in assay [10] it was 93.2%.

Consider `COc1ccc(C(O)c2cc3c(N)c(C(=O)Nc4ccc(Cl)cc4)sc3nc2C)cc1` (stereo not given), for which the growth is -9.53% (active) in assay [1]; 5.22% (active) in assay [2]; 30.6% in assay [3]; 46.8% in assay [4]; 38.4% in assay [5]; 32.1% in assay [6]. The growth in assay [7] is 33%; in [8] it was -35.7% (active); in [9], 7.82% (active); in assay [10] it was 16%.

`c1ccc(C2CC(c3cccc(Nc4ccncc4)c3)=NN2c2ccccc2)cc1` (stereo not given): the growth in assay [1] is 5.55% (active); in assay [2] it was 16.2%; in assay [3] it was 68.5%; in [4] it was 81.6%; in assay [5], 67.5%; in assay [6], 84.1%. In addition, the growth in assay [7] is 62.6%; in [8], 78.3%; in [9], 82.5%; in assay [10] it was 74.2%.

Turning to `C=C1C(=O)O[C@H]2[C@H]1CC/C(CNC(=O)/C=C/c1ccc(Br)cc1)=C\CC[C@@]1(C)O[C@@H]21`, the growth is 0.986% (active) in [1]; -33.7% (active) in [2]; 2.52% (active) in assay [3]; -51.4% (active) in assay [4]; 44.7% in assay [5]; 46.6% in assay [6]. The growth in assay [7] is -27.9% (active); in assay [8], -91.4% (active); in [9], -7.13% (active); in assay [10], 38.5%.

Take `CC(=O)Nc1ccc(C(=O)Nc2cc(-c3ccccc3)ccc2N)cc1`: the growth is 39.4% in assay [1]; 83.6% in assay [2]; 54.9% in [3]; 60.5% in assay [4]; 76.7% in assay [5]; 67.9% in assay [6]. The growth in assay [7] is 94%; in [8] it was 75.2%; in [9] it was 92%; in [10], 42.9%.

Turning to `C#CC(=O)Nc1cccc(Nc2nc3c(c(NCc4ccccc4)n2)CCCC3)c1`, the growth in [1] is -27% (active); in [2], -23.7% (active); in [3], -89.6% (active); in [4] it was -45% (active); in [5] it was -95.3% (active); in [6], -98.5% (active). Moreover, the growth is -42.6% (active) in [7], -82.9% (active) in assay [8], -5.41% (active) in assay [9] and 5.07% (active) in [10].

Take `COc1ccncc1C#Cc1cncc(C(=O)Nc2ccc(CN3CCN(C)CC3)c(C(F)(F)F)c2)c1`: the growth is 9.65% (active) in assay [1]; 25.8% in assay [2]; 36.7% in assay [3]; 22.2% in assay [4]; 30.7% in assay [5]; 32.7% in [6]. For the same molecule, the growth in assay [7] is 11.3%; in assay [8], 43.5%; in assay [9], 11.8%; in [10], 54.6%.

`COc1ccccc1Nc1cc(O)c2c(=O)cc(-c3ccccc3)oc2c1`: the growth was 5.75% (active) in assay [1]; 16.4% in assay [2]; 32.4% in assay [3]; 78.1% in assay [4]; 65.6% in [5]; 50.7% in [6]. The growth in assay [7] was 51.4%; in assay [8], 5.9% (active); in assay [9] it was 45.6%; in [10], 11.5%.

In the case of `Brc1ccc(C2CC(c3cccc(Nc4ccncc4)c3)=NN2c2ccccc2)cc1` (stereo not given), the growth was 4.53% (active) in assay [1]; 50.5% in assay [2]; 77.6% in assay [3]; 89.3% in assay [4]; 70.3% in assay [5]; 84.4% in [6]. Also, the growth is 58.3% in [7], 80% in [8], 90.9% in assay [9] and 79.2% in [10].

As to `O=C(Nc1nc(-c2ccccc2Cl)cs1)c1cc(-c2ccccc2)nc2ccc(Cl)cc12`, the growth was 21.9% in assay [1]; 21.4% in [2]; 19.2% in assay [3]; 93.2% in assay [4]; 76% in assay [5]; 95.5% in [6]. In addition, the growth is 59.7% in assay [7], 28.1% in assay [8], 76.4% in assay [9] and 16.5% in assay [10].

Consider `COc1ccc(-c2nc(SCCC(C)C)nc(N/N=C(/C)c3ccc(C)cc3)c2C#N)cc1`, for which the growth was 91.2% in assay [1]; 88% in assay [2]; 88.1% in assay [3]; 85.4% in assay [4]; 103% in assay [5]; 95.7% in [6]. In addition, the growth in assay [7] is 84.7%; in [8], 102%; in [9] it was 85.1%; in assay [10], 89.8%.

On to `FC(F)(F)Oc1cccc(-c2cc(NCCCCCCNc3cc(-c4cccc(OC(F)(F)F)c4)nc4ccc(N5CCCC5)cc34)c3cc(N4CCCC4)ccc3n2)c1`, for which the growth in assay [1] is -40.7% (active); in assay [2], -34.3% (active); in [3] it was -50.2% (active); in assay [4], -29.4% (active); in [5], -72.7% (active); in assay [6], 89.8%. Besides, the growth in [7] is -64% (active); in [8], -95.9% (active); in assay [9], -4.44% (active); in assay [10], 21.6%.

With `COc1ccc(C(=O)c2cc3c(N)c(C(=O)Nc4ccc(Br)cc4)sc3nc2C)cc1`, the growth in [1] is 51.5%; in [2], 77%; in [3], 37.2%; in assay [4], 88%; in assay [5], 0.804% (active); in assay [6], 62.1%. For the same molecule, the growth in [7] is 85.9%; in assay [8], 65.4%; in [9], 32.3%; in assay [10], 70%.

On to `Cc1cccc(Oc2ccc(Nc3ncnc4ccc(NC(=O)CN(C)C)cc34)cc2Cl)c1`, for which the growth in assay [1] is 1.9% (active); in [2], 46.6%; in [3], 57.3%; in assay [4] it was 60.9%; in [5] it was 45.2%; in [6], 16%. Also, the growth in [7] is 3.8% (active); in assay [8], 40.7%; in assay [9] it was 68%; in assay [10], 47.2%.

Consider `Cc1ccc(C(c2c(O)c3cc(Br)ccc3[nH]c2=O)c2c(O)c3cc(Br)ccc3[nH]c2=O)cc1`, for which the growth in assay [1] was 97.3%; in assay [2], 73.2%; in assay [3], 96%; in [4] it was 104%; in assay [5] it was 81.7%; in [6] it was 86.1%. Also, the growth in assay [7] is 89.6%; in assay [8], 86.7%; in assay [9], 82.4%; in assay [10] it was 101%.

As to `CC(C)[N+](C)(CCOC(COc1ccccc1)COc1ccccc1)C(C)C`, the growth in [1] was 91.5%; in assay [2], 49.3%; in assay [3], 104%; in assay [4], 104%; in assay [5] it was 78.6%; in assay [6], 105%. Also, the growth in [7] is 76.6%; in [8], 75.4%; in assay [9], 105%; in assay [10], 107%.

In the case of `CC(=O)c1cc2c(N)c(C(=O)Nc3cncc4ccccc34)sc2nc1C`, the growth is 77.5% in assay [1]; 94.9% in assay [2]; 104% in assay [3]; 104% in assay [4]; 113% in assay [5]; 93.6% in assay [6]. The growth in assay [7] was 104%; in assay [8], 110%; in assay [9], 95.3%; in [10] it was 104%.

As to `CSc1nc(O)c(-c2ccccc2)c(=O)[nH]1`, the growth is 96% in assay [1]; 102% in assay [2]; 101% in [3]; 97.5% in assay [4]; 108% in assay [5]; 116% in assay [6]. In addition, the growth in assay [7] is 104%; in [8], 120%; in assay [9], 110%; in assay [10], 106%.

Consider `COc1ccc(C(=O)c2cc3c(N)c(C(=O)Nc4cccc(Br)c4C)sc3nc2C)cc1`, for which the growth in [1] was -21.4% (active); in assay [2], 8.87% (active); in assay [3], 1.15% (active); in [4], 40.6%; in assay [5] it was 37.4%; in assay [6], 23.2%. For the same molecule, the growth is 24.3% in [7], -20.1% (active) in assay [8], 12.4% in assay [9] and 0.768% (active) in [10].

`COc1ccc(C(=O)c2cc3c(N)c(C(=O)Nc4ccc(Cl)cc4)sc3nc2C)cc1`: the growth in assay [1] was 36.4%; in assay [2], 74.6%; in assay [3], 50.2%; in assay [4] it was 86.7%; in assay [5] it was 21.5%; in [6], 73.5%. Also, the growth in [7] was 90.6%; in assay [8] it was 73.3%; in assay [9] it was 60.3%; in assay [10], 75.3%.

Consider `O=C(/C=C\c1ccc(OCCCCCC[P+](c2ccccc2)(c2ccccc2)c2ccccc2)cc1)c1ccc2c(c1)OCCO2`, for which the growth in assay [1] was -18.9% (active); in assay [2], -41.7% (active); in assay [3], 1.04% (active); in assay [4] it was 13.9%; in assay [5] it was -3.06% (active); in assay [6] it was -23.8% (active). Moreover, the growth in assay [7] was 5.29% (active); in assay [8], -27% (active); in assay [9], 7.53% (active); in [10] it was 78.1%.

Turning to `CN1CCN(c2c(F)cc(NC3=C(Cl)C(=O)c4ncccc4C3=O)cc2F)CC1`, the growth in assay [1] is 4.88% (active); in [2], 67.1%; in assay [3], 78.1%; in assay [4], 105%; in assay [5], -87.8% (active); in [6], 101%. The growth was 57.4% in assay [7], -28% (active) in [8], 97.2% in [9] and 89.7% in assay [10].

As to `COc1ccc(NC(=O)c2sc3nc(C)c(C(O)c4ccc(OC)cc4)cc3c2N)cc1` (stereo not given), the growth was 4.21% (active) in assay [1]; 39.8% in [2]; 20.4% in assay [3]; 50.6% in assay [4]; 50.4% in [5]; 38.5% in assay [6]. Moreover, the growth in assay [7] was 29.1%; in assay [8] it was 16.7%; in assay [9] it was 20.1%; in assay [10], 16.1%.

Turning to `O=C(/C=C/c1ccc[nH]1)c1ccc(-n2ccc(C(F)(F)F)n2)cc1`, the growth was 28.4% in assay [1]; -19.3% (active) in assay [2]; 88% in assay [3]; 89% in assay [4]; 97.7% in assay [5]; 114% in assay [6]. Moreover, the growth in assay [7] was 103%; in assay [8] it was 0.498% (active); in assay [9], 100%; in [10], 88.3%.

Regarding `CC(C)(C)CC(C)(C)Nc1c(-c2ccc3c(c2)OCO3)nc2cnccn12`, the growth in assay [1] is 73.1%; in [2], 69.7%; in assay [3], 95.1%; in [4] it was 91.2%; in assay [5], 86.9%; in [6], 92%. In addition, the growth in assay [7] was 72.1%; in assay [8], 92.5%; in assay [9] it was 88.5%; in [10], 87.7%.
